Assay results reported in PubChem BioAssay (Tox21).
Values joined by “and” are separate entries in the source; they are usually repeats but may differ in a detail not shown here. Equal entries are not always repeated. Records with an inconclusive call do not appear. Where a call stands in place of a potency, no number is given. Unmarked numbers belong to inactive results. Active and inactive are the calls of the source. Calls follow the shape of the dose curve; as a rule, active = well fitted cell-killing curve with a large enough effect in the repeat runs; inconclusive = weak or mixed curves, or effect the other way; inactive = flat fitted curve, though single readings scatter.

Assay: qHTS RealTime-Glo MT Cell Viability Assay in HepG2 cells - 40 hour (AID 1224870); also: nearly all actives have a fitted effect of over 50% in size
Conditions: RealTime-Glo luminescence; series mostly up to 76.8 µM; activity change, negative = cytotoxic: at the top concentration
Description: National Center for Advancing Translational Sciences [NCATS]
NIH Chemical Genomics Center [NCGC]
U.S. Environmental Protection Agency [EPA]
National Institutes of Environmental Health Sciences [NIEHS]
National Toxicology Program [NTP]
U.S. Food and Drug Administration [FDA]
Measure of cell viability is critical in the cell-base assay. Analysis of cell viability is necessary for the characterization of cell responses to cytotoxic drugs and environmental stress. A RealTime-Glo MT Cell Viability Assay to monitor cell viability in real time of continues cell culture during 40 hours of compound treatment was used to screen Tox21 10K library compounds in HepG2 cells. The RealTime-Glo MT Cell Viability Assay is a nonlytic, homogeneous, bioluminescent method to measure cell viability in real time using a simple, plate-based method. The assay involves adding NanoLuc luciferase and a cell-permeant prosubstrate to cells in culture. Viable cells reduce the proprietary prosubstrate to generate a substrate for NanoLuc luciferase. This substrate diffuses from cells into the surrounding culture medium, where it is rapidly used by the NanoLuc Enzyme to produce a luminescent signal. The signal correlates with the number of viable cells, making the assay well suited for cytotoxicity studies.
Tox21 Assay Protocol Summary:
The mixture of HepG2 cell suspension and reagents were dispensed at 600cells/6 ul/well in 1536-well tissue culture treated black solid bottom plates using a Multidrop dispenser. After the assay plates were incubated at a 37 C/5% CO2 incubator for 5 hours, 23 nL of compounds dissolved in DMSO, positive and negative controls was transferred to the assay plate by a pintool work station. The plates were incubated at 37 C for 40 hours. The luminescence intensity were measured at 0h, 8h, 16h, 24h, 32h and 40h time points using ViewLux plate reader during compound treatment.
Potency is read from the fitted curve at half-maximal effect.

For `CC/C(=C(/CC)c1ccc(O)cc1)c1ccc(O)cc1`, which Potency is on record?
Its Potency is “inactive”.

For `c1ccc2cc3ccccc3cc2c1`, which Potency is on record?
Its Potency is “inactive”.

With `C=CCNCC=C` as the compound, how does the Potency read?
Its Potency is “inactive”.

For `CCC(=O)O[C@H]1[C@H](O[C@@H]2[C@@H](C)[C@H](O[C@H]3C[C@@](C)(OC)[C@@H](O)[C@H](C)O3)[C@@H](C)C(=O)O[C@H](CC)[C@@](C)(O)[C@H](O)[C@@H](C)C(=O)[C@H](C)C[C@@]2(C)O)O[C@H](C)C[C@@H]1N(C)C`, which Potency is on record?
Its Potency is “inactive”.

For `CCCCCCCCCCC(CO)CCCCCCCC` (stereo not given), which Potency is on record?
The Potency was “inactive”.

Which Potency does the source give for `Brc1nc2ccccc2s1` here?
The Potency was “inactive”.

With `CCC/C=C/C=O` as the compound, how does the Potency read?
Its Potency is “inactive”.

With `CC(=O)Oc1c(C)c(C)c2c(c1C)CC[C@@](C)(CCC[C@H](C)CCC[C@H](C)CCCC(C)C)O2` as the compound, how does the Potency read?
The Potency was “inactive”.

Which Potency does the source give for `O=C1OC2(c3ccccc31)c1cc(I)c(O)c(I)c1Oc1c2cc(I)c(O)c1I` here?
Its Potency is 24.6 µM (active) and 12.4 µM (active) and 29.8 µM (active).

Which Potency does the source give for `CC1(C)O[C@@H]2C[C@H]3[C@@H]4C[C@H](F)C5=CC(=O)C=C[C@]5(C)[C@@]4(F)[C@@H](O)C[C@]3(C)[C@]2(C(=O)CO)O1` here?
The Potency was “inactive”.

For `Nc1cc(Cl)c(N)c(Cl)c1`, which Potency is on record?
The Potency was “inactive”.

For `Cc1ccc(N)c([N+](=O)[O-])c1`, which Potency is on record?
The Potency was “inactive”.

With `CCCCCCC(C)O` (stereo not given) as the compound, how does the Potency read?
Its Potency is “inactive”.

Which Potency does the source give for `CCCCCCCC/C=C\CCCCCCCC(=O)O` here?
Its Potency is “inactive”.

Which Potency does the source give for `C=CCOC(=O)C(=C)C` here?
The Potency was “inactive”.

For `CC(=O)[C@H]1CC[C@H]2[C@@H]3CC=C4C[C@@H](O)CC[C@]4(C)[C@H]3CC[C@]12C`, which Potency is on record?
Its Potency is “inactive”.

With `CN(C)C` as the compound, how does the Potency read?
Its Potency is “inactive”.

Which Potency does the source give for `CCO[Si](CCCNC(N)=O)(OCC)OCC` here?
Its Potency is “inactive”.

Which Potency does the source give for `CC(=O)Oc1ccc(C(c2ccc(OC(C)=O)cc2)c2ccccn2)cc1` here?
Its Potency is “inactive”.

For `OC[C@H]1O[C@@H]2O[C@H]3[C@H](O)[C@@H](O)[C@@H](O[C@H]4[C@H](O)[C@@H](O)[C@@H](O[C@H]5[C@H](O)[C@@H](O)[C@@H](O[C@H]6[C@H](O)[C@@H](O)[C@@H](O[C@H]7[C@H](O)[C@@H](O)[C@@H](O[C@H]1[C@H](O)[C@H]2O)O[C@@H]7CO)O[C@@H]6CO)O[C@@H]5CO)O[C@@H]4CO)O[C@@H]3CO`, which Potency is on record?
Its Potency is “inactive”.

For `O=C(O)CCCC(=O)O`, which Potency is on record?
Its Potency is “inactive”.

Which Potency does the source give for `Oc1c(Cl)ccc(Cl)c1Cl` here?
The Potency was “inactive”.

Which Potency does the source give for `NC[C@H](O)c1ccc(O)c(O)c1` here?
Its Potency is “inactive”.

For `C=CN1CCCC1=O`, which Potency is on record?
Its Potency is “inactive”.

For `O=C(O)CCCCCCCCCCCC(=O)O`, which Potency is on record?
The Potency was “inactive”.

With `C=CC(=O)OCCCC` as the compound, how does the Potency read?
The Potency was “inactive”.

With `CN(C)/N=N/c1nc[nH]c1C(N)=O` as the compound, how does the Potency read?
The Potency was “inactive”.

With `CC(C)(Oc1ccc(Cl)cc1)C(=O)O` as the compound, how does the Potency read?
The Potency was “inactive”.

For `Cc1ccc([N+](=O)[O-])c(C)c1`, which Potency is on record?
Its Potency is “inactive”.

Which Potency does the source give for `COc1cc([C@H]2Oc3cc([C@H]4Oc5cc(O)cc(O)c5C(=O)[C@@H]4O)ccc3O[C@@H]2CO)ccc1O` here?
Its Potency is “inactive”.

Which Potency does the source give for `Cc1ccc(C(C)(C)C)cc1` here?
Its Potency is “inactive”.

For `CCCCCC1C(=O)CCC1CC(=O)OC` (stereo not given), which Potency is on record?
Its Potency is “inactive”.

For `C[C@]12CC[C@@H]3c4ccc(O)cc4CC[C@H]3[C@@H]1CC[C@@H]2O`, which Potency is on record?
Its Potency is “inactive”.

With `c1ccc2ncccc2c1` as the compound, how does the Potency read?
The Potency was “inactive”.

For `CC1(C)NC(=O)N(c2ccc([N+](=O)[O-])c(C(F)(F)F)c2)C1=O`, which Potency is on record?
The Potency was “inactive”.

Which Potency does the source give for `COc1ccc(C(=O)c2ccccc2O)c(O)c1` here?
Its Potency is “inactive”.

For `OC[C@@H](O)[C@@H](O[C@@H]1O[C@H](CO)[C@H](O)[C@H](O)[C@H]1O)[C@H](O)[C@@H](O)CO`, which “activity change, negative = cytotoxic” value is on record?
Its value is 0.697% [at 35.3 µM].

Which Potency does the source give for `c1ccc2c(c1)[nH]c1ccccc12` here?
Its Potency is “inactive”.

Which Potency does the source give for `Cc1ccc(C)c(O)c1` here?
Its Potency is “inactive”.

With `CC(C)=CCO` as the compound, how does the Potency read?
Its Potency is “inactive”.
